Data published in PubChem BioAssay AID2783 (National Center for Advancing Translational Sciences (NCATS), 2010).
Results filed as inconclusive are left out. The call rests on the fitted dose curve; in most records, active means well fitted inhibition curve with a large enough effect in the polarisation, with a control signal flat (not every such curve was filed as active); inconclusive means small, poorly fitted or top-dose-only effect, or effect the other way, or a change in a side signal; inactive means no such curve, though single readings can be large or run the other way; the % refers to the polarisation.

target: Menin (Homo sapiens) (UniProt O00255); assay: Confirmation of Inhibitors Targeting the Menin-MLL Interaction in MLL Related Leukemias: Competition With Fluorescein Labeled MLL-derived Peptide; settings: Fluorescence polarization, fluorescein-MLL peptide displacement from menin; series mostly up to 100 µM; activity change, negative = inhibition: at the top concentration
On the % scale 0 is the no-effect control and ±100 the full control effect.

Sequence of Menin (Homo sapiens) (O00255 whole entry, looked up): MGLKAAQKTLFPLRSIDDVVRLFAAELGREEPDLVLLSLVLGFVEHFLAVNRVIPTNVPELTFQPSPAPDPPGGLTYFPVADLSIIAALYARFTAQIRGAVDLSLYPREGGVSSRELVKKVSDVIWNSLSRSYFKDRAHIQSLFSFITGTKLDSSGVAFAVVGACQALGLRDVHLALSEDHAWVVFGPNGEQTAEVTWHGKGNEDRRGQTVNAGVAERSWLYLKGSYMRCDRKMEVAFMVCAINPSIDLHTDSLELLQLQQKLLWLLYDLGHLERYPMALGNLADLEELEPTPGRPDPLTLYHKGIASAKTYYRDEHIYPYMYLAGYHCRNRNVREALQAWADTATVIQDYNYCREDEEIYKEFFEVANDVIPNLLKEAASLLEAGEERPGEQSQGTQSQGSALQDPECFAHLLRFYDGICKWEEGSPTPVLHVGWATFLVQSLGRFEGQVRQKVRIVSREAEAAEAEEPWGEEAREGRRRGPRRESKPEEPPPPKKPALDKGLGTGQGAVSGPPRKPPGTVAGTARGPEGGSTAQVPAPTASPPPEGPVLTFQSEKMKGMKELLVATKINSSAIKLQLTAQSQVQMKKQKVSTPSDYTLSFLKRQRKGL

Activity change, negative = inhibition, inactive:
COc1ccc(Cn2nnnc2C(c2ccccc2)N2CCN(C3CCCC3)CC2)cc1 (centres undefined) -3.94%
Cc1cccc(NC(=O)CSc2nc3ccc(NC(=O)CSc4nnnn4-c4ccccc4)cc3s2)c1C 36.8% [at 288 µM]
Cc1ccc(NS(=O)(=O)c2csc(C(N)=O)c2)cc1C 1.62% [at 288 µM]
Cc1nc(C)c(-c2ccc(SCc3ccccc3F)nn2)s1 -13%
CCCOc1ccc(C(=O)N2CCN(Cc3ccc4c(c3)OCO4)CC2)cc1 -10.4%
COc1ccc(NC(=O)N2CC[C@@]3(CCCN(C(=O)c4csnn4)C3)C2)cc1 -0.89%
O=C(O)c1cc(S(=O)(=O)O)cc(Nc2c3ccccc3nc3ccccc23)c1O -0.894% [at 288 µM]
N#CC1=C(N)OC2=C(C(=O)CC(c3ccco3)C2)C1c1ccc(OCc2c(F)cccc2Cl)cc1 (centres undefined) 35.6% [at 182 µM]
COc1ccc(N(C(=O)c2ccncc2)S(=O)(=O)c2ccc(Cl)cc2)cc1 -1.48%
Cc1ccccc1-c1n[nH]c(=S)n1C -8.37%
O=C1NC(=S)N/C1=C/c1ccc2ccccc2c1 49.6% [at 288 µM]
Cc1nn(-c2ccccc2)c2nc(N)c(C(N)=O)cc12 -7.72%
COc1ccccc1NS(=O)(=O)c1cc(NC(=O)Nc2ccccc2)ccc1N1CCCCC1 -15.4%
CCN1C(=O)c2ccccc2S(=O)(=O)c2ccc(C(=O)NCCCN(CC(C)C)CC(C)C)cc21 -17.2%
COc1cc(SC)ccc1C(=O)Nc1cccc(C2OCCCO2)c1 -4.55% [at 288 µM]
COc1ccc(NC(=O)NC2(C(=O)N3CCOCC3)CCCCC2)cc1 1.56%
O=C(NC(=S)Nc1nc(-c2ccc(Br)cc2)cs1)c1cccnc1 -1.07%
CCc1ccccc1NC(=O)COc1cccc(-n2cnnn2)c1 -4.06% [at 288 µM]
COc1ccc(S(=O)(=O)Nc2cc(SCC(=O)O)c(O)c3ccccc23)cc1 0.163% [at 288 µM]
CC(=O)N1c2ccccc2C2(O)N=C(C)SC12 (centres undefined) -1.79% [at 288 µM]
O=C(CSc1nnc(-c2c[nH]c3ccccc23)o1)c1ccc(-c2ccccc2)cc1 3.72%
COc1ccccc1N(CC1CO1)S(=O)(=O)c1ccccc1 (centres undefined) -17.6%
CCCNC(=O)c1ccc2c(=O)c(O)c(C)[nH]c2c1 -14.9%
CC1CCCCN1S(=O)(=O)c1ccc(C(=O)Nc2ccccc2-c2nc3ccccc3[nH]2)cc1 (centres undefined) 8.04% [at 288 µM]
O=C(NCC1CCCO1)c1ccc(OC2CCN(C(=O)C3CC3)CC2)cc1 (centres undefined) 2.79%
CC(Sc1nnc(Nc2ccccc2)s1)C(=O)Nc1nc(-c2ccccc2)cs1 (centres undefined) 7.12%
CCOc1ccccc1N(CC(=O)Nc1ccccc1C(=O)N1CCCC1)S(C)(=O)=O -16.7%
Cc1ccc(C#CC(C)(O)C(C)(C)C)cn1 (centres undefined) -0.647%
Cc1ccc(C)n1-c1ccc(N(C)C)cc1 -7.52%
CCOc1ccc(NC(=O)c2cccc(OC(=S)N3CCC(C)CC3)c2)cc1 -20.4%
Cc1ccc(C2=NN(C(=O)c3ccccc3F)C(c3ccccc3F)C2)cc1 (centres undefined) 1.79% [at 288 µM]
COC(=O)Cc1c(C)nc2nc(-c3ccc(OC)cc3)[nH]n2c1=O -3.09% [at 288 µM]
CC(c1ccncn1)N(C)Cc1nc(-c2ccc(C(F)(F)F)cc2)no1 (centres undefined) -10.2%
O=C(Nc1cccn(Cc2c(Cl)cccc2Cl)c1=O)c1c(Cl)cccc1Cl 15.9% [at 288 µM]
